Measured values from PubChem BioAssay (EPA / NIEHS).
Records with an inconclusive call do not appear. Active and inactive are the calls of the source. How the source made its calls, unless noted: active means hit-call score of the fitted dose curve at least 0.9, where 1 is the maximum; inconclusive means response in the unintended direction; inactive means score below 0.9.

Assays:
[1] = TOX21_p53_BLA_p2_viability: Viability Assessment in the Tox21 HCT-116 p53 Agonism Beta-lactamase Assay, Phase 2 (AID 2283591);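 further: actives lower the ATP signal meaning cytotoxicity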
Summary of the method: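 HCT-116 p53-bla cells (4000/well) rested 5 h at 37C, then received compounds in DMSO (217-fold dilution) for 16 h at 37C, 5% CO2. After the CCF4 read, CellTiter-Glo was added; ATP luminescence was read after 30 min at room temperature.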

[2] = TOX21_p53_BLA_p3_viability: Viability Assessment in the Tox21 HCT-116 p53 Agonism Beta-lactamase Assay, Phase 3 (AID 2283593);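 further: cells exposed to compound for 16 h before reading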
Summary of the method: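 HCT-116 cells (4000/well) rested 5 h at 37C, then got DMSO compounds by pin tool (217-fold dilution) for 16 h at 37C, 5% CO2. After the bla read, CellTiter-Glo was added and luminescence read at 30 min, room temperature.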

[3] = molecular target: Cellular tumor antigen p53 (Homo sapiens) (UniProt P04637); test: TOX21_p53_BLA_p3_ratio: Tox21 HCT-116 p53 Agonism Beta-lactamase Assay, Ratio, Phase 3 (AID 2283596)
Summary of the method: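 Cells were seeded at 4000/well, rested 5 h at 37C, then dosed with DMSO compound solutions (217-fold dilution) for 16 h. CCF4-AM substrate was loaded for 2 h at room temperature, and the 460/530 nm emission ratio was fitted for gain of signal versus DMSO.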

[4] = TOX21_p53_BLA_p4_viability: Viability Assessment in the Tox21 HCT-116 p53 Agonism Beta-lactamase Assay, Phase 4 (AID 2283597);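 further: hits lower the luminescence signal meaning cytotoxicity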
Summary of the method: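 4000 HCT116 cells per well; 5 h attachment; compounds from DMSO, 217-fold dilution; 16 h at 37C. Then CCF4-AM, 2 h RT, followed by CellTiter-Glo, 30 min RT, luminescence. Decrease = cytotoxicity.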

[5] = molecular target: Cellular tumor antigen p53 (Homo sapiens) (UniProt P04637); test: TOX21_p53_BLA_p5_ratio: Tox21 HCT-116 p53 Agonism Beta-lactamase Assay, Ratio, Phase 5 (AID 2283599)
Summary of the method: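 HCT-116 cells carrying a p53-inducible beta-lactamase reporter were seeded at 4000 cells/well and dosed after 5 h with compound in DMSO (217-fold dilution). After 16 h at 37C, CCF4-AM substrate was added for 2 h, and the 460/530 nm emission ratio was scored as gain-of-signal versus DMSO.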

[6] = TOX21_p53_BLA_p5_viability: Viability Assessment in the Tox21 HCT-116 p53 Agonism Beta-lactamase Assay, Phase 5 (AID 2283600)
Summary of the method: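 Decreased CellTiter-Glo luminescence denotes lost viability. Exposure: 16 h at 37C, 5% CO2, with compounds from DMSO stocks diluted 217-fold in wells of 4000 cells.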

[7] = molecular target: Cellular tumor antigen p53 (Homo sapiens) (UniProt P04637); test: TOX21_p53_BLA_p4_ratio: Tox21 HCT-116 p53 Agonism Beta-lactamase Assay, Ratio, Phase 4 (AID 2283601)
Summary of the method: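 HCT116 cells carrying an inducible beta-lactamase reporter were plated at 4000 cells/well, rested 5 h, then exposed to compounds in DMSO (217-fold dilution) for 16 h at 37C. CCF4-AM substrate was loaded 2 h at room temperature; 460/530 nm emission ratio scored gain-of-signal versus DMSO.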

[8] = molecular target: Cellular tumor antigen p53 (Homo sapiens) (UniProt P04637); test: TOX21_p53_BLA_p2_ratio: Tox21 HCT-116 p53 Agonism Beta-lactamase Assay, Ratio, Phase 2 (AID 2283592)
Summary of the method: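 First, HCT116 reporter cells settle for 5 h at 37C. Next, DMSO compound solutions are pinned in (217-fold dilution) and left 16 h. Finally, CCF4-AM substrate is loaded 2 h at room temperature and the 460/530 nm ratio read.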

[9] = molecular target: Thyroid hormone receptor alpha (Rattus norvegicus) + Thyroid hormone receptor beta (Rattus norvegicus) (UniProt P18113+P63059); test: TOX21_TR_LUC_GH3_Agonist_Followup: Tox21 GH3 Thyroid Hormone Receptor Agonism Luciferase Follow-Up Assay (AID 2283939)
Summary of the method: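 Agonist-mode confirmatory run: 15 concentrations (5 nM to 92 uM final) on GH3 rat pituitary cells, 24 h at 37C/5% CO2, T3 as positive control. Luminescence read with ONE-Glo after 30 min.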

THRA (gene 7067) = THRA (gene 7067) (UniProt P10827); test: TOX21_TRA_COA_Agonist_Followup_ratio: Tox21 Thyroid Hormone Receptor alpha Agonism through Coactivator Recruitment Follow-Up Assay, Ratio (AID 2283948; active means hit-call score of the fitted dose curve at least 0.9, where 1 is the maximum; inactive means score below 0.9)
Summary of the method: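 Cell-free TR-FRET: GST-tagged TRα LBD (2.5 nM) with 0.10% BSA and compound, then fluorescein-SRC-2 peptide (200 nM) and Tb-anti-GST antibody (2 nM). Readout 520:495 nm ratio (ex 340 nm), normalized to DMSO (0%) and T3 (100%).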

THRB (gene 7068) [10] = molecular target: THRB (gene 7068) (UniProt P10828); test: TOX21_TRB_BLA_Agonist_Followup_ratio: Tox21 Thyroid Hormone Receptor beta Agonism Beta-lactamase (BLA) Follow-Up Assay, Ratio (AID 2283954)
Summary of the method: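 Agonist mode: compounds (11-point, triplicate) incubated 18 h with HEK293T cells carrying GAL4-DBD/human TRβ-LBD and UAS-β-lactamase. Blue/green (460/530 nm) FRET ratio read after 2 h CCF4-AM loading; CellTiter-Glo viability run in the same plates.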

THRB (gene 7068) [11] = molecular target: THRB (gene 7068) (UniProt P10828); test: TOX21_TRB_COA_Agonist_Followup_ratio: Tox21 Thyroid Hormone Receptor beta Agonism through Coactivator Recruitment Follow-Up Assay, Ratio (AID 2283963; active means hit-call score of the fitted dose curve at least 0.9, where 1 is the maximum; inactive means score below 0.9)
Summary of the method: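 Agonism is measured as coactivator recruitment in a purified-protein TR-FRET format, using GST-TRβ LBD at 5.0 nM, fluorescein-SRC-2 peptide at 200 nM and Tb-labeled anti-GST antibody at 2 nM. Values are 520:495 nm ratios relative to DMSO (0%) and T3 (100%).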

[12] = molecular target: Retinoic acid receptor RXR-alpha (Homo sapiens) (UniProt P19793); test: TOX21_TR_RXR_BLA_Agonist_Followup_ratio: Tox21 Thyroid Hormone Receptor beta Retinoid X Receptor alpha (RXRa) Agonism Beta-lactamase (BLA) Follow-Up Assay, Ratio (AID 2283968)
Summary of the method: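 Read-out: blue/green (460:530 nm) FRET ratio from cleaved vs uncleaved CCF4 substrate, fitted for gain of signal relative to DMSO. Cells: HEK293T with RXRa-UAS-bla reporter; 16 h compound exposure, 11 concentrations, triplicate.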

[13] = TOX21_TR_RXR_BLA_Agonist_Followup_viability: Viability Assessment in the Tox21 Thyroid Hormone Receptor beta Retinoid X Receptor alpha (RXRa) Agonism Beta-lactamase (BLA) Follow-Up Assay (AID 2283970)
Summary of the method: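 CellTiter-Glo ATP quantitation as viability read-out in RXRa-bla HEK293T cells (2,500/well, charcoal-stripped 2% FBS medium), 16h compound incubation at 37C. Loss of signal versus DMSO taken as cytotoxicity, analyzed by bidirectional curve fitting.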

[14] = CCTE_Harrill_HTTr_Viability_MCF7: CCTE's 6-hour Cell Viability Assessment for the High-Throughput Transcriptomics (HTTr) Platform, in MCF-7 cells cultured in DMEM + 10% fetal bovine serum, Harrill Lab (AID 2284010; active means hit-call score of the fitted dose curve at least 0.9, where 1 is the maximum; inactive means score below 0.9)
Summary of the method: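 PI exclusion, high-content imaging; 8-pt dilution series, 6 h exposure; bidirectional fit vs DMSO (neg. ctrl/baseline); gain of signal = loss of membrane integrity.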

[15] = CCTE_Harrill_HTTr_Apoptosis_MCF7: CCTE's 6-hour Apoptosis Assessment for the High-Throughput Transcriptomics (HTTr) Platform, in MCF-7 cells cultured in DMEM + 10% fetal bovine serum, Harrill Lab (AID 2284011; active means hit-call score of the fitted dose curve at least 0.9, where 1 is the maximum; inactive means score below 0.9)
Summary of the method: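 MCF-7 cells in DMEM + 10% FBS exposed 6 h to chemicals over an eight-point dilution series. Caspase-3/7 activation imaged by high-content CellEvent Green staining; fitted bidirectionally versus DMSO.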

[16] = CCTE_Harrill_HTTr_CellCount_MCF7: CCTE's Cell Proliferation Assessment for the High-Throughput Transcriptomics (HTTr) Platform, Harrill Lab (AID 2284012);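 further: count of Hoechst-stained nuclei per well by high-content imaging in MCF-7 cells; cells exposed to compound for six hours; intended direction is loss of nuclei count meaning fewer cells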
Summary of the method: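 Readout: Hoechst nuclear count by high-content imaging. MCF-7, 8-point dilution series, 6 h exposure. Bidirectional fit vs DMSO baseline.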

Measured: AC50

Sequence of Cellular tumor antigen p53 (Homo sapiens) (P04637 whole entry, looked up): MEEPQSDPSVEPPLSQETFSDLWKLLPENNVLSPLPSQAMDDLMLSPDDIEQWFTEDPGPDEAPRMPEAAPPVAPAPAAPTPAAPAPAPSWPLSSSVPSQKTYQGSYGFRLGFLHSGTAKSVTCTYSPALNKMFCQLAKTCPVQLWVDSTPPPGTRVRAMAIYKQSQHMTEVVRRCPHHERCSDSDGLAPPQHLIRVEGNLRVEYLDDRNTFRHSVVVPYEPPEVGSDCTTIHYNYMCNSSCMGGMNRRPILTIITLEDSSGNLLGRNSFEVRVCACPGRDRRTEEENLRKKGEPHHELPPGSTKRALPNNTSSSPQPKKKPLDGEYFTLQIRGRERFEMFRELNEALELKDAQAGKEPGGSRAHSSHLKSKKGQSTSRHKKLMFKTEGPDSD
Sequence of THRB (gene 7068) (P10828 whole entry, looked up, the tested form may be a part): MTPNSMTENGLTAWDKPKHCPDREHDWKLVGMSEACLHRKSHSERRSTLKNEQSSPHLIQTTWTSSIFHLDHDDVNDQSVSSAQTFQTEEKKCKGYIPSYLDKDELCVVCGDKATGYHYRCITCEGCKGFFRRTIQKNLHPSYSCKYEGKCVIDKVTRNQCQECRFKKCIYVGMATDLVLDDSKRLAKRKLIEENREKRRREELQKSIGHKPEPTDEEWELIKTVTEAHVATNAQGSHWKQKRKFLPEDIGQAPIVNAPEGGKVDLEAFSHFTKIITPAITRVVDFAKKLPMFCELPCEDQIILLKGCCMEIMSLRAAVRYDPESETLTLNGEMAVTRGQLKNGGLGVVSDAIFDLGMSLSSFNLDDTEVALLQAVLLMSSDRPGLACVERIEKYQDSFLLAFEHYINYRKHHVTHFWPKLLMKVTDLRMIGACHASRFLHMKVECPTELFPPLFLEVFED
Sequence of THRA (gene 7067) (P10827 whole entry, looked up, the tested form may be a part): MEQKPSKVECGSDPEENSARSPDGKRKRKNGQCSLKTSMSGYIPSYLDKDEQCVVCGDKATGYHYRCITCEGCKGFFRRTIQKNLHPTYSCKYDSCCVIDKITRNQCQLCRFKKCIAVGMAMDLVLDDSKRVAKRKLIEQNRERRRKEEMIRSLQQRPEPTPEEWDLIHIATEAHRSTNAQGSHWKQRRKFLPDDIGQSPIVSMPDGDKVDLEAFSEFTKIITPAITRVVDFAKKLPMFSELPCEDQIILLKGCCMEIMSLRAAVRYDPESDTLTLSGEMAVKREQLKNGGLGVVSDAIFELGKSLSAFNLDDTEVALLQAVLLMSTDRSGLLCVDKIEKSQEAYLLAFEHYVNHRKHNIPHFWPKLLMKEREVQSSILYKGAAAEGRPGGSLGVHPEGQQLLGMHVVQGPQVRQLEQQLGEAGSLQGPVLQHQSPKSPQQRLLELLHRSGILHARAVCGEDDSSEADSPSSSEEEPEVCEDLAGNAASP
Sequence of Retinoic acid receptor RXR-alpha (Homo sapiens) (P19793 whole entry, looked up): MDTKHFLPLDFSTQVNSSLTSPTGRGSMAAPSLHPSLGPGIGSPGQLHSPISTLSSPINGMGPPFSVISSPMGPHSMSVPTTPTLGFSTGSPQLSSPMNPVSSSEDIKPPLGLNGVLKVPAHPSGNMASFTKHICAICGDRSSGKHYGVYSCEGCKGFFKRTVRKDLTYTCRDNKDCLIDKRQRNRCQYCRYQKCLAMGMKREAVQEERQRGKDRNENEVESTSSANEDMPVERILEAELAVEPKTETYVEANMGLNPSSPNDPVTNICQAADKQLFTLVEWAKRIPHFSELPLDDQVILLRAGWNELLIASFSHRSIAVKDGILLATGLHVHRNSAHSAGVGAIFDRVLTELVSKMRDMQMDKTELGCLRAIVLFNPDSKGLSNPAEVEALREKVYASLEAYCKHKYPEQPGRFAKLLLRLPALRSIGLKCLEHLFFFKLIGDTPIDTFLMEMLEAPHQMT
Sequence of Thyroid hormone receptor alpha (Rattus norvegicus) + Thyroid hormone receptor beta (Rattus norvegicus) (P63059 whole entry, looked up): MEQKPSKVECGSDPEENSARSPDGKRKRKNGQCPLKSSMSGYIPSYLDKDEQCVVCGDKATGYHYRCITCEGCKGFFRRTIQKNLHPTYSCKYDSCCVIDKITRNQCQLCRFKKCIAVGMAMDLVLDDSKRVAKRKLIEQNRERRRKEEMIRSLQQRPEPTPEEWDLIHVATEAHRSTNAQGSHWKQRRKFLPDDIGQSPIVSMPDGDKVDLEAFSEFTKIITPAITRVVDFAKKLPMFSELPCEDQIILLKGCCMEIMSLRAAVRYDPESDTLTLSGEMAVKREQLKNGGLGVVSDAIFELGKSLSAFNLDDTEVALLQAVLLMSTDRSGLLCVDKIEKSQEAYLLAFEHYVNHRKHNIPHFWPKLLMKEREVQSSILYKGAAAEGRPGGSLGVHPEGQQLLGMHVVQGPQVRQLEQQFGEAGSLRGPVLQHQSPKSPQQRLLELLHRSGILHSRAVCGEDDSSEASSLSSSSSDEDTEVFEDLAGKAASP
Sequence of Thyroid hormone receptor alpha (Rattus norvegicus) + Thyroid hormone receptor beta (Rattus norvegicus) (P18113 whole entry, looked up): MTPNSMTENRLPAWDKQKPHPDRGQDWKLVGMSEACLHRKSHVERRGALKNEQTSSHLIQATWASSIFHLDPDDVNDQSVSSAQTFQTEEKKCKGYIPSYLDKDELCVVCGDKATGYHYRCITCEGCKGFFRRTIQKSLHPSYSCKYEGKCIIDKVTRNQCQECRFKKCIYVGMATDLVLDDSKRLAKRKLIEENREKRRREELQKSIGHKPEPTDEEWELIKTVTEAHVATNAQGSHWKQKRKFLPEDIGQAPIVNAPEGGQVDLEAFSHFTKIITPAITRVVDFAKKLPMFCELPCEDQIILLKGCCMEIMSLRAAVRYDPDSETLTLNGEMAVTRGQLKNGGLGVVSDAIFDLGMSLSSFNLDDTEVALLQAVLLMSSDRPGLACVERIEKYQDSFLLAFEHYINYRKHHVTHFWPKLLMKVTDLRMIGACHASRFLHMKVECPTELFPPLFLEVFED

CCC(=O)O[C@]1(c2ccccc2)CCN(C)C[C@H]1C
inactive: [1] | [2] | [3] | [4] | [5] | [6] | [7]

CCOC(=O)CBr
inactive: [1] | [2] | [3] | [4] | [6] | [7]

CCCN(CC1CC1)c1c([N+](=O)[O-])cc(C(F)(F)F)cc1[N+](=O)[O-]
inactive: [1] | [2] | [3] | [4] | [5] | [6]

C[C@@H]1[C@@H]2Cc3ccc(O)cc3[C@@]1(C)CCN2CC1CC1
inactive: [1] | [8] | [6] | [7]

CC(Cc1ccccc1)NCc1ccccc1Cl (stereo not given)
inactive: [1] | [2] | [3] | [4] | [5] | [6] | [7]

CC(=O)O[C@H]1C[C@H](O[C@H]2[C@@H](O)C[C@H](O[C@H]3[C@@H](O)C[C@H](OC4CC[C@@]5(C)C(CC[C@@H]6[C@@H]5CC[C@]5(C)[C@@H](C7=CC(=O)OC7)[C@@H](O)C[C@]65O)C4)O[C@@H]3C)O[C@@H]2C)O[C@H](C)[C@H]1O[C@@H]1O[C@H](CO)[C@@H](O)[C@H](O)[C@H]1O (stereo not given in full)
active: [1] 0.463 µM | [2] 0.683 µM | [4] 0.582 µM | [6] 0.473 µM

COc1ccc(OC)c([C@@H](O)[C@H](C)N)c1
inactive: [1] | [2] | [3] | [6] | [7] | THRA (gene 7067) | THRB (gene 7068) [10] | THRB (gene 7068) [11] | [12] | [13]
active: [9] 14.9 µM

CC(C)CCCCCOC(=O)c1ccccc1C(=O)OCCCCCC(C)C
inactive: [1] | [2] | [4] | [7]

CC(C)C(Nc1ccc(C(F)(F)F)cc1Cl)C(=O)OC(C#N)c1cccc(Oc2ccccc2)c1 (stereo not given)
active: [3] 87.3 µM
inactive: [1] | [2] | [5] | [7]

CC(=O)CCC(C)=O
inactive: [1] | [2] | [4] | [5]

O=C(OCCN1CCCCC1)C(O)(c1ccccc1)c1ccccc1
inactive: [1] | [3] | [5] | [7]
active: [2] 42.4 µM

[Cl-].[Cl-].[Cl-].[Fe+3]
inactive: [1] | [2] | [4] | [6] | [14] | [15] | [16]
